The record followed here is PubChem BioAssay AID493203 (National Center for Advancing Translational Sciences (NCATS), 2011).

Results filed as inconclusive are left out. Entries that show only a call come without a potency. Calls of active or inactive are those of the source. The call rests on the fitted dose curve; in most records, active means well fitted activation curve with a large enough effect; inconclusive means small, poorly fitted or top-dose-only effect; inactive means flat fitted curve, though single readings scatter.
Potency means the concentration at half of the fitted maximal effect.

A short description of the test: qHTS Assay for NPC1 Promoter Activators: Initial hit validation from the primary screen. To be noted: Huh7 NPC1 promoter-luciferase reporter, luminescence, 24 h; series mostly up to 46.1 µM. The method, boiled down: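 Promoter activation measured as luciferase luminescence (Amplite reagent, 10 minutes ambient) after 24 hours' compound exposure at 37C. Cells: NPC1-luciferase Huh7, 1500 per well, reduced-serum OP-MEM I plus 10% FBS.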
Background: Quantitative high-throughput screening tests each substance at several concentrations.
In the case of `CCN(C(=O)COC(=O)c1ccc(C=O)cc1)c1c(N)n(Cc2ccccc2)c(=O)[nH]c1=O`, the Potency entry was “inactive”.

As for `COc1ccccc1N(C(=O)c1snc(C(N)=O)c1N)C(C(=O)NC1CCCCC1)c1cccc(OC)c1OC` (stereo not drawn), the Potency result is “inactive”. For `CCOC(=O)CSc1nc2cc3c(cc2cc1C#N)OCO3` the value was 888 nM (active). For `COc1cccc(NC(=O)CN2C(=O)CSc3ccc(S(=O)(=O)N4CCC(C)CC4)cc32)c1` the value was “inactive”; for `COCCNC(=O)CN1C(=O)NC(c2ccccc2)(c2ccccc2)C1=O`, “inactive”; for `Cc1ccc(NC(=O)c2ncc(Cl)c(Cl)c2Cl)cc1C`, “inactive”. Take `Cc1nc(SCC(=O)NC(=O)NC(C)(C)C)nc(C)c1C`: the Potency entry was “inactive”. For `COc1ccc(/C=C\c2onc(C)c2S(=O)(=O)N2CCC(C(=O)NCCC(C)C)CC2)cc1` the value was “inactive”; for `Cc1ccc(N=Cc2sc(O)c3ccccc23)c(C)c1`, 1770 nM (active). With `Cc1ccccc1NC(=O)Cc1nc(COC(=O)CC(C)c2ccccc2)cs1` (stereo not drawn), the Potency entry is “inactive”. For `CCOC(=O)c1ccc(-c2nnc(-c3ccc(Cl)cc3Cl)o2)cc1` the value was 2500 nM (active); for `CC(Sc1nnc(C(F)(F)F)n1C)C(=O)Nc1ccc(S(N)(=O)=O)cc1` (stereo not drawn), “inactive”; for `CCC(C)(C)NC(=O)C(c1ccc(OC)cc1)N(Cc1cccs1)C(=O)CCC(=O)Nc1cc(C)on1` (stereo not drawn), “inactive”. For `CC(C)(C)NC(=S)NNC(=O)c1ccc2ncccc2c1` the value was 3530 nM (active); for `COC(=O)c1ccccc1NC(=O)c1ccc(-c2ccc(Br)cc2)o1`, “inactive”; for `COCc1cc(C)nc(N/N=C/c2ccc(-c3ccc(Cl)cc3[N+](=O)[O-])o2)c1C#N`, “inactive”. For `CCN(CC(=O)N(CC(C)C)c1c(N)n(CC(C)C)c(=O)[nH]c1=O)Cc1nc2ccccc2c(=O)[nH]1` the value was “inactive”; for `CCCNC(=O)C1CCN(S(=O)(=O)c2ccc3[nH]c(=O)ccc3c2)CC1`, “inactive”. Turning to `COc1ccc(/C=C\C(=O)c2c(O)ccc3c(C)cc(=O)oc23)cc1OC`, the Potency result was “inactive”. For `Nc1ccccc1C(=O)N/N=C1/C2CN3CCN(C2)CC1(Cc1ccccc1)C3` the value was “inactive”. For `CN(C)C(CNC(=O)CNC(=O)c1ccc2ccccc2c1)c1ccccc1` (stereo not drawn) the value was “inactive”; for `Cc1ccc(C(=O)NC2CCN(CC(=O)Nc3c(C)cc(C)cc3C)CC2)cc1`, “inactive”; for `COC(=O)c1ccc(NC(=O)c2ccc3nc(C)sc3c2)cc1`, 888 nM (active). For `COC(=O)CSc1nc2cc3c(cc2cc1C#N)OCO3` the value was 315 nM (active). Regarding `O=C(c1cc2cc([N+](=O)[O-])ccc2oc1=O)n1cccn1`, the Potency entry was “inactive”.

As for `CC(C)C1(CCNC(=O)c2cccs2)CCOC(C)(C)C1` (stereo not drawn), the Potency entry is “inactive”.

For `CCOC(=O)c1ccccc1NC(=O)CSc1nnc(Cc2cccn2C)n1-c1ccc(F)cc1`, the Potency result was “inactive”. As for `CN(C)C(=O)[C@H]1C[C@H]1[C@@H](O)[C@H](CO)NC(=O)[C@H](COCc1ccccc1)NC(=O)OC(C)(C)C`, the Potency entry is “inactive”.

With `COc1ccc(C)cc1N(C(=O)CNC(=O)c1ccco1)C(C(=O)NC1CCCC1)c1cccnc1` (stereo not drawn), the Potency entry was “inactive”.

On to `O=C(NCCc1ccccc1)c1cc2ncc(Br)cn2n1`, for which the Potency was 14100 nM (active). For `O=C(CCCOc1ccc(Cl)cc1)N1CCCCC1` the value was 25000 nM (active).

On to `Cc1cc(C)cc(N(CC(=O)NC2CCCC2)C(=O)CNC(=O)c2ccco2)c1`, for which the Potency result was “inactive”.

Turning to `O=C(CCCN1C(=O)C(c2ccccc2)Oc2cccnc21)Nc1ccccc1Cl` (stereo not drawn), the Potency entry was “inactive”.
